Laboratory results reported in PubChem BioAssay (EPA / NIEHS).
Calls of active or inactive are those of the source. How the source made its calls: active means hit-call score of the fitted dose curve at least 0.9, where 1 is the maximum; inactive means score below 0.9.

Tests used:
[1] = BSK_3C_SRB: Viability Assessment in the BioMAP Diversity Plus: 3C Assay (AID 2283023); conditions: primary human endothelial cells (HUVEC);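 further: fitted both ways against DMSO so a hit may be signal rise or drop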
Outline: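 Overt cytotoxicity is gauged in parallel confluent HUVEC cultures by SRB total-protein staining at the time of biomarker measurement, 24 h after dosing. Gain or loss of signal is fitted versus DMSO.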

[2] = read-out: Matrix Metallopeptidase 1 (MMP1), MMP1 (gene 4312); test: BSK_BE3C_MMP1: BioMAP Diversity Plus: BE3C Assay for Matrix Metallopeptidase 1 (MMP1) Biomarker Activity (AID 2283024); conditions: primary human bronchial epithelial cells; actives raise or lower the signal
Outline: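 ELISA read-out of MMP1 in human lung bronchial epithelial primary cultures, 24 h post-dose; bidirectional curve fit vs DMSO baseline, gain or loss of signal scored.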

[3] = BSK_3C_Vis: BioMAP Diversity Plus: 3C Assay for Morphology Visualization (AID 2283025); conditions: primary human endothelial cells (HUVEC);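 further: fitted both ways so gain or loss versus DMSO counts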;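 on AC50: light microscopy image of cell morphology used as background control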
Outline: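 HUVEC, 3C system; light microscopy of morphology at 24 h post-dose. Bidirectional fit vs DMSO baseline. Secondary readout, background-control function.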

[4] = read-out: Pselectin, SELP (gene 6403); test: BSK_4H_Pselectin: BioMAP Diversity Plus: 4H Assay for Pselectin Biomarker Activity (AID 2283026); conditions: primary human endothelial cells (HUVEC); actives raise or lower the signal
Outline: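 HUVEC, 24 h chemical exposure; P-selectin read by ELISA. Bidirectional curve fit vs DMSO baseline; gain or loss of signal scored.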

[5] = BSK_4H_SRB: Viability Assessment in the BioMAP Diversity Plus: 4H Assay (AID 2283027); conditions: primary human endothelial cells (HUVEC);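 further: cells exposed to compound for 24 h before staining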;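 on AC50: curves fitted both ways versus DMSO so AC50 may be loss or gain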
Outline: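 Cytotoxicity readout: sulforhodamine B (0.1%) staining of total protein after 10% TCA fixation, measured at 560 nm in human umbilical vein endothelium at 24 h. DMSO set the baseline; fitting was bidirectional.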

[6] = BSK_BE3C_SRB: Viability Assessment in the BioMAP Diversity Plus: BE3C Assay (AID 2283028); conditions: primary human bronchial epithelial cells;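 further: measured 24 h after chemical dosing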
Outline: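 SRB total-protein staining (0.1%, after TCA fixation) of chemically dosed human bronchial epithelial primary cells at 24 h; DMSO serves as the negative control for bidirectional curve fitting.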

[7] = read-out: Thrombomodulin, THBD (gene 7056); test: BSK_3C_Thrombomodulin: BioMAP Diversity Plus: 3C Assay for Thrombomodulin Biomarker Activity (AID 2283029); conditions: primary human endothelial cells (HUVEC); actives raise or lower the signal
Outline: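 HUVEC, 3C conditions; compound 24 h; thrombomodulin by ELISA; bidirectional curve fit vs DMSO baseline; parallel SRB total-protein staining for cytotoxicity.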

[8] = read-out: Vascular endothelial growth factor receptor 2 (Homo sapiens) (UniProt P35968); test: BSK_4H_VEGFRII: BioMAP Diversity Plus: 4H Assay for Vascular endothelial growth factor receptor 2 (VEGFR2) Biomarker Activity (AID 2283031); conditions: primary human endothelial cells (HUVEC); actives raise or lower the signal;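 on AC50: cell-surface VEGFR2 protein level quantified by ELISA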
Outline: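 In this multiplexed HUVEC system, biomarker ELISA was performed after 24 h chemical exposure. Parallel SRB staining (TCA fixation, 560 nm) tracked cytotoxicity; DMSO served as baseline.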

[9] = read-out: Human Leukocyte Antigen - DR isotype (HLADR), HLA-DRA (gene 3122); test: BSK_BE3C_HLADR: BioMAP Diversity Plus: BE3C Assay for Human Leukocyte Antigen - DR isotype (HLADR) Biomarker Activity (AID 2283032); conditions: primary human bronchial epithelial cells; actives raise or lower the signal
Outline: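 Primary human bronchial epithelial cells (BE3C); 24 h chemical exposure; HLA-DR by ELISA; bidirectional curve fit vs DMSO baseline.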

[10] = read-out: Vascular cell adhesion molecule 1 (VCAM1), VCAM1 (gene 7412); test: BSK_4H_VCAM1: BioMAP Diversity Plus: 4H Assay for Vascular cell adhesion molecule 1 (VCAM1) Biomarker Activity (AID 2283033); conditions: primary human endothelial cells (HUVEC); actives raise or lower the signal
Outline: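 HUVEC, 24 h post-dose; VCAM-1 by ELISA. Bidirectional curve fit vs DMSO baseline. Parallel SRB total-protein stain (0.1% SRB after 10% TCA fixation, 560 nm) for cytotoxicity.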

[11] = read-out: Interferon-gamma inducible Protein 10 (IP10), CXCL10 (gene 3627); test: BSK_BE3C_IP10: BioMAP Diversity Plus: BE3C Assay for Interferon-gamma inducible Protein 10 (IP10) Biomarker Activity (AID 2283034); conditions: primary human bronchial epithelial cells; actives raise or lower the signal
Outline: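 ELISA readout of IP-10 in BE3C system: primary human bronchial epithelial cells, 24 h post-dosing; bidirectional curve fit vs DMSO baseline.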

[12] = read-out: Monokine induced gamma interferon (MIG), CXCL9 (gene 4283); test: BSK_BE3C_MIG: BioMAP Diversity Plus: BE3C Assay for Monokine induced gamma interferon (MIG) Biomarker Activity (AID 2283035); conditions: primary human bronchial epithelial cells; actives raise or lower the signal;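 further: MIG protein measured by ELISA in BE3C cultures after 24 h of dosing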
Outline: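 hu bronchial epithelial 1° cells, 24 h cpd; MIG by ELISA; bidirectional fit, DMSO = baseline.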

[13] = read-out: Transforming growth factor beta 1 (TGFb1), TGFB1 (gene 7040); test: BSK_BE3C_TGFb1: BioMAP Diversity Plus: BE3C Assay for Transforming growth factor beta 1 (TGFb1) Biomarker Activity (AID 2283036); conditions: primary human bronchial epithelial cells; actives raise or lower the signal
Outline: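 Read-out: ELISA for TGF-b1 in primary human bronchial epithelial cultures, 24 h post-dose. Bidirectional curve fitting vs DMSO control; gain or loss of signal both scored.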

[14] = read-out: Plasminogen activator inhibitor-1 (PAI1), SERPINE1 (gene 5054); test: BSK_BE3C_PAI1: BioMAP Diversity Plus: BE3C Assay for Plasminogen activator inhibitor-1 (PAI1) Biomarker Activity (AID 2283037); conditions: primary human bronchial epithelial cells; actives raise or lower the signal
Outline: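 ELISA read-out of PAI-1 from human bronchial epithelial primary cells, 24 h post-dosing; bidirectional curve fit vs DMSO baseline, gain or loss of signal scored.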

[15] = read-out: urokinase plasminogen activator (uPA), PLAU (gene 5328); test: BSK_BE3C_uPA: BioMAP Diversity Plus: BE3C Assay for urokinase plasminogen activator (uPA) Biomarker Activity (AID 2283038); conditions: primary human bronchial epithelial cells; actives raise or lower the signal
Outline: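 Using confluent primary human lung bronchial epithelial cultures, we dosed chemicals, waited 24 h, then ran a uPA ELISA, fitting bidirectionally against DMSO.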

[16] = read-out: Interleukin-6 (IL6), IL6 (gene 3569); test: BSK_CASM3C_IL6: BioMAP Diversity Plus: CASM3C Assay for Interleukin-6 (IL6) Biomarker Activity for (AID 2283040); conditions: primary human coronary artery smooth muscle cells; actives raise or lower the signal
[17] = read-out: Tissue plasminogen activator (tPA), PLAT (gene 5327); test: BSK_BE3C_tPA: BioMAP Diversity Plus: BE3C Assay for Tissue plasminogen activator (tPA) Biomarker Activity (AID 2283041); conditions: primary human bronchial epithelial cells; actives raise or lower the signal;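 further: tPA level quantified by ELISA one day after compound addition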
Outline: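 ELISA read-out of tPA on human primary bronchial epithelial cells, 24 h post-dosing; bidirectional fit vs DMSO negative control/baseline.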

[18] = read-out: Interleukin-8 (IL8), CXCL8 (gene 3576); test: BSK_CASM3C_IL8: BioMAP Diversity Plus: CASM3C Assay for Interleukin-8 (IL8) Biomarker Activity (AID 2283042); conditions: primary human coronary artery smooth muscle cells; actives raise or lower the signal;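 further: IL-8 protein level quantified by ELISA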
[19] = read-out: Urokinase-type plasminogen activator receptor (uPAR), PLAUR (gene 5329); test: BSK_4H_uPAR: BioMAP Diversity Plus: 4H Assay for Urokinase-type plasminogen activator receptor (uPAR) Biomarker Activity (AID 2283030); conditions: primary human endothelial cells (HUVEC); actives raise or lower the signal
Outline: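 Endpoint derived via bidirectional curve fitting against DMSO baseline; readout was ELISA detection of uPAR on umbilical vein endothelial cells at 24 h post-treatment, with SRB-stained parallel cultures assessing cytotoxicity.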

[20] = read-out: Urokinase-type plasminogen activator receptor (uPAR), PLAUR (gene 5329); test: BSK_BE3C_uPAR: BioMAP Diversity Plus: BE3C Assay for Urokinase-type plasminogen activator receptor (uPAR) Biomarker Activity (AID 2283039); conditions: primary human bronchial epithelial cells; actives raise or lower the signal
Outline: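 ELISA readout of uPAR on human lung primary bronchial epithelial cells, 24 h post-dosing. Bidirectional curve fit relative to DMSO vehicle baseline; gain or loss of signal both scored.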

Measured: AC50

COC(=O)c1ccccc1O
not listed: [19] | [20]
inactive: all other assays above

CC(=O)c1ccc2c(c1)[C@H](NC(=O)c1ccc(F)cc1)[C@@H](O)C(C)(C)O2
not listed: [19] | [20]
inactive: all other assays above

C=CCCCCCCCCC(=O)O
not listed: [19] | [20]
inactive: all other assays above

CN(C)c1ccc(N=NS(=O)(=O)O)cc1
active: [10] 8.31 µM
not listed: [6]
inactive: all other assays above

Cc1[nH]cnc1C[C@H]1CCc2c(C)c3ccccc3n2C1=O
active: [1] 26 µM | [3] 18.4 µM | [4] 21.4 µM | [5] 24 µM | [19] 22.5 µM | [10] 28.9 µM | [20] 24.1 µM
not listed: [6]
inactive: all other assays above

Cc1ccc(S(=O)(=O)O)cc1C
not listed: [19] | [20]
inactive: all other assays above

CCOC(=O)COc1ccc2c(c1)CC(NCC(O)c1cccc(Cl)c1)CC2 (stereo not drawn)
inactive: [2] | [6] | [7] | [12] | [14] | [16] | [17] | [18]
active: [1] 26.7 µM | [3] 34.2 µM | [4] 29.8 µM | [5] 28.1 µM | [8] 34.5 µM | [9] 30.3 µM | [10] 30 µM | [11] 30.3 µM | [13] 29 µM | [15] 31.2 µM
